Compound activity from PubChem BioAssay.
Shown are actives, neighbours in structure and some others; about 3.9% of the full set was active somewhere.
Vc quorum ag: inducers of Vibrio cholerae quorum light production without autoinducers | activation, % at 18.7 µM | AID 588436 | hit rate 0.16% among 350,000 | V. cholerae BH1578 lux reporter, luminescence, 6 h; in the data active means activation mostly above about 9.7%, no sharp cut-off
GDH-TPI counter-1: GDH-TPI coupled enzyme inhibition counter-screen; GDH-TPI coupled enzyme counterscreen, NADH absorbance; hit rate 1.2% among 360,000; inhibition, % at 4.8 µM; in the data active means inhibition above about 30%
CCHF vOTU inh: CCHFV vOTU protease inhibition. hit rate 0.55% among 370,000. Pep-AMC fluorescence. AID 651958. inhibition, % at 11.5 µM; in the data active means inhibition above about 30%
FBA Mtb inh: inhibits M. tuberculosis FBA enzyme | inhibition, % at 1 µM | P9WQA3 | purified M. tuberculosis FBA, fluorescence read-out | hit rate 2.3% among 360,000
Target sequence (P9WQA3 whole entry, looked up): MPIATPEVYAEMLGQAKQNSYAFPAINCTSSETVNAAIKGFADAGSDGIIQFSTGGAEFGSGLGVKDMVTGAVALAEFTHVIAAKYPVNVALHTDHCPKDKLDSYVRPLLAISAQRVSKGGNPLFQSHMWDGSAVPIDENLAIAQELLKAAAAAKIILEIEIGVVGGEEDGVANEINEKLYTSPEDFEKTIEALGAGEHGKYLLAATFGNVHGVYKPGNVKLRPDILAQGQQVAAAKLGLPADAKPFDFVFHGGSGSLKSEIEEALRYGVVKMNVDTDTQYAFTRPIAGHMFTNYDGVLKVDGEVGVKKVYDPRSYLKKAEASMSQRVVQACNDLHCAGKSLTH
Mtb FBA inh conf: Mtb FBA inhibition, confirmed; shares compounds with FBA Mtb inh; purified M. tuberculosis FBA, fluorescence read-out; inhibition, % at 1 µM; hit rate 78% among 5,600; AID 651616
GDH-TPI counter-2: counter-screen for M. tuberculosis FBA inhibitors: GDH-TPI coupled enzyme inhibition | shares compounds with FBA Mtb inh | GDH-TPI coupled enzyme counterscreen, fluorescence | inhibition, % at 1 µM | hit rate 81% among 5,600; in the data active means inhibition above about 10%
GDH-TPI dose: counter-screen for M. tuberculosis FBA inhibitors: GDH-TPI dose response. shares compounds with FBA Mtb inh. GDH-TPI coupled enzyme assay, fluorescence, artifact counterscreen. IC50, µM. hit rate 79% among 170. AID 652145; call rule not given here
Numbers stand for hits; . = inactive; / = no result given; + = active, no number. Unless noted, no stated cut-off is given here; in the data, active means inhibition above about 27%; inactive means the rest.

SMILES | Vc quorum ag | GDH-TPI counter-1 | CCHF vOTU inh | FBA Mtb inh | Mtb FBA inh conf | GDH-TPI counter-2 | others
Cn1c(=O)c(-c2ccccc2)cc2ccccc21 | / | . | . | . | / | /
Cc1cccn2c(=O)c3cc(C(=O)N(C)C)n(C)c3nc12 | . | . | . | 49 | 93 | 69
COc1ccc(-c2oc(=O)n(C)c2-c2ccc(OC)cc2)cc1 | . | . | . | . | / | /
Cc1cc(OCC(=O)NCc2ccccn2)c2c(C)cc(=O)oc2c1 | . | . | . | 79.4 | 102.5 | 72.2
CCOC(=O)C1=C(C(=O)OCC)C2N(Cc3ccc(C(F)(F)F)cc3)c3ccccc3[C@@]23C[C@@H](C(=O)OC)N(S(=O)(=O)c2cccs2)C3=N1 (stereo partly drawn) | / | / | . | / | / | /
Cc1ccc(S(=O)(=O)c2cc3c(=O)n4cccc(C)c4nc3n(CC3CCCO3)c2=N)cc1C (stereo not drawn) | . | . | . | . | / | /
CCOc1ccccc1Oc1coc2cc(OC(=O)N(C)C)ccc2c1=O | . | . | . | . | / | /
O=C(Nc1ccc(N2CCOCC2)cc1)c1csc(COCCO)n1 | . | . | . | . | / | /
Cc1cc(C)n2cc(CSC3=NCCS3)nc2n1 | . | . | . | 53 | 190 | 155
CCCCN(CC)CCCNC(=O)c1cc2c(=O)[nH]c3ccccc3c2s1 | . | . | . | 72 | 170 | 153
CCCCCCc1c(C)c2ccc(OCC(=O)N[C@@H](Cc3ccccc3)C(=O)O)cc2oc1=O | . | . | . | 73 | + | +
Cc1ccn2cc(CCNC(=O)C3CC=CCC3C(=O)O)nc2c1 (stereo not drawn) | . | . | . | 31 | + | +
Cc1cc(NS(=O)(=O)c2ccc(NC(=O)c3cc4c(=O)n5ccccc5nc4s3)cc2)nc(C)n1 | . | . | . | . | / | /
CCc1ccc2[nH]c3nc(C)cc(C)c3c(=O)c2c1 | . | . | . | 75 | 75 | 59
CCN(CC)C(=O)Cn1cc(S(=O)(=O)CC(=O)NC2CCCCC2)c2ccccc21 | . | . | . | 33 | 99 | 83
O=C(N/N=C/c1ccccn1)C(=O)N1CCCCCC1 | . | . | . | . | / | /
CC1CCCCN1C(=S)Nc1ccc2nc3n(c(=O)c2c1)CCCCC3 (stereo not drawn) | . | . | . | 30 | 45 | 39
Cc1cc(=O)[nH]c(N/N=C/c2cccs2)n1 | . | . | . | . | / | /
CCc1ccccc1NC(=O)CN1CCN(C(=O)c2ccc(OCc3cn4ccccc4n3)cc2)CC1 | . | . | . | . | / | /
COc1ccc2c(C)cc3n[nH]c(=S)n3c2c1 | . | . | . | 37 | 33 | 21
Cc1ccc(-n2c(C)cc(/C=N/NC(=O)Cn3c4ccccc4c(=O)c4ccccc43)c2C)cc1 | . | . | . | 74.0 | 133.3 | 119.1
Fc1ccccc1/C=N/n1cc(-c2ccccc2)[nH]c1=S | . | . | . | 51.0 | 136.7 | 127.2
CCC1(C)Cc2c(sc3[nH]c(=O)[nH]c(=O)c23)CS1 (stereo not drawn) | . | . | . | 80.0 | 71.8 | 60.8
Cc1ccc(S(=O)(=O)N/N=C\c2ccc3c(c2)OCO3)cc1 | . | . | . | . | / | /
C[C@]12C(=O)N(c3ccc(Br)cc3)C(=O)N1[C@H]1c3ccccc3OC[C@@H]1[C@H]2c1ccccc1 | . | . | . | . | / | /
SMILES | Vc quorum ag | GDH-TPI counter-1 | CCHF vOTU inh | FBA Mtb inh | Mtb FBA inh conf | GDH-TPI counter-2 | others
COCCn1c(N)c(C(=O)NCc2cccs2)c2nc3ccccc3nc21 | . | . | . | 101 | 116 | 77
CCc1cc(=O)oc2cc(C)cc(OC(C)C(=O)NCCN3CCOCC3)c12 (stereo not drawn) | . | . | . | 44 | . | .
COc1ccc(-c2cc3c(=O)n(CC(=O)NCCN4CCCC4)nc(C)n3n2)cc1 | . | . | . | 32 | 63 | 54
Cc1noc(C)c1COc1ccccc1C(=O)NNC(=O)c1ccc(F)cc1 | . | . | . | . | / | /
Cc1cc2c(c(=O)n1CC1CCCO1)C(c1ccco1)C(C#N)=C(N)O2 (stereo not drawn) | . | . | . | 32 | 41 | 38
CCCN1C(=O)c2ccccc2NC1c1ccc(OC)cc1O (stereo not drawn) | . | . | . | 58 | . | .
CCC(c1nnnn1C(C)(C)CC)N(CCCO)Cc1cc2cccc(C)c2[nH]c1=O (stereo not drawn) | . | . | . | . | / | /
CCCc1cc(=O)oc2cc(OCC(=O)NCC(O)c3ccccc3)ccc12 (stereo not drawn) | . | . | . | . | / | /
O=C(Nc1ccc(N2C(=O)C3C4C=CC(C4)C3C2=O)cc1)Nc1nncs1 (stereo not drawn) | . | . | . | . | / | /
Cc1ccc(-n2nc(C(=O)O)cc2-c2ccccc2Cl)cc1 | . | . | . | . | / | /
Cc1cc(OC(C)C(=O)NCCCN2CCOCC2)c2c(C)cc(=O)oc2c1 (stereo not drawn) | . | . | . | 56 | . | . | GDH-TPI dose=2.7
COc1ccc2nc(/C=N/NC(=O)[C@H](CCSC)NC(=O)OC(C)(C)C)ccc2c1 | . | 32 | . | 60 | 53 | 56
CCOC(=O)C1=C(C)NC(=O)NC1 | . | . | . | . | / | /
Cc1cc(C)c(NC(=O)/C=C\C(=O)O)c([N+](=O)[O-])c1 | / | . | . | . | / | /
O=CN1CCN(C(=S)NC(=O)c2ccc(Cl)cc2)CC1 | . | . | . | . | / | /
Cc1cc(NS(=O)(=O)c2ccc(NC(=O)c3cnc4scc(C)n4c3=O)cc2)nc(C)n1 | . | . | . | . | / | /
Cc1ccc(C2C=C(c3ccccc3OC(F)F)Nc3ncnn32)cc1 (stereo not drawn) | . | . | . | 31.9 | 70.0 | 68.4
COCOc1cc(O)c2c(=O)c(OCOC)c(-c3ccc(OCOC)c(OCOC)c3)oc2c1 | . | . | . | . | / | /
O=c1[nH]c2cc3c(cc2cc1C(c1nnnn1C1CCCC1)N1CCSCC1)OCCO3 (stereo not drawn) | . | . | . | 31 | 144 | 91
Cc1nc(SCc2ccc(C#N)cc2)n[nH]1 | . | . | . | . | / | /
COc1cc(C2Nc3ccccc3C(=O)N2c2ccccc2OC)ccc1O (stereo not drawn) | . | . | . | . | / | /
O=C(CCNC(=O)c1ccc(Cl)cc1)NC1CCCCCC1 | . | . | . | . | / | /
Cc1cc(OC(C)C(=O)NCc2ccccn2)c2c(C)c(C)c(=O)oc2c1 (stereo not drawn) | . | . | . | 43.6 | + | 172.8
CCCCN(C)C(=O)CCC(=O)Nc1ccc2nc(N3CCN(C)CC3)cc(C)c2c1 | . | . | . | 28.4 | 61.1 | 56.9
O=C(O)c1cc(O)ccc1N=Nc1ccccc1 | . | . | . | . | / | /
SMILES | Vc quorum ag | GDH-TPI counter-1 | CCHF vOTU inh | FBA Mtb inh | Mtb FBA inh conf | GDH-TPI counter-2 | others
COc1ccc2nc(C3CCCCC3)nc(C3CCCCC3)c2c1 | . | . | . | . | / | /
COC(=O)c1cc(=O)[nH]c(SCc2cccc(C)c2)n1 | . | . | . | . | / | /
CCn1c(SCC(=O)Nc2cccc(F)c2)nc2c(c1=O)SC(C)C2 (stereo not drawn) | . | . | . | . | / | /
Cc1ccc(-c2cc3nc(-c4ccccc4)cc(N)n3n2)cc1 | . | . | . | 29.4 | . | .
COC(=O)C1=CN(CC2CCCO2)C=C(C(=O)OC)C1c1ccsc1 (stereo not drawn) | . | . | . | 83 | . | .
COc1ccc(Cc2[nH]n3c(=O)cc(C)nc3c2-c2ccccc2)cc1 | . | . | . | 27 | 157 | 147
CCc1nc2ccc(C(=O)Nc3cccc(OC)c3)cn2c1N(CC)CCN(C)C | . | . | . | . | / | /
